Only some compounds are listed: those with a hit (about 2.8% of all), similar ones and a draw of the others.
WRN helicase inh: WRN helicase (human) inhibition; Q14191; WRN helicase unwinding, fluorescent forked duplex, kinetic; Potency, µM (top dose mostly 114 µM), without a hit: top-dose activity change, negative = inhibition, usual class: inhibitors; 360,000 tested, 0.46% active; AID 651768; further: potency means the concentration at half of the fitted maximal effect; on the % scale 0 is the no-effect control and ±100 the full control effect; nearly all actives have a fitted effect of over 55% in size
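WRN at 20 nM final preincubated with compound 15 min at room temperature; reaction started with 100 nM fluorophore/quencher forked duplex oligonucleotide and 2 mM ATP final. Unwinding followed kinetically by red fluorescence (ex 525, em 598 nm).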
Pol kappa inh-1: blocks human DNA polymerase kappa activity. AID 588579. 400,000 tested, 0.53% active. Potency, µM (top dose mostly 107 µM), for the others: top-dose activity, negative = inhibition, hits mostly inhibitors. purified Pol kappa, fluorescent DNA synthesis assay, 10 min. Q9UBT6; further: potency means the concentration at half of the fitted maximal effect; on the % scale 0 is the no-effect control and ±100 the full control effect
Target sequence (Q9UBT6 whole entry, looked up): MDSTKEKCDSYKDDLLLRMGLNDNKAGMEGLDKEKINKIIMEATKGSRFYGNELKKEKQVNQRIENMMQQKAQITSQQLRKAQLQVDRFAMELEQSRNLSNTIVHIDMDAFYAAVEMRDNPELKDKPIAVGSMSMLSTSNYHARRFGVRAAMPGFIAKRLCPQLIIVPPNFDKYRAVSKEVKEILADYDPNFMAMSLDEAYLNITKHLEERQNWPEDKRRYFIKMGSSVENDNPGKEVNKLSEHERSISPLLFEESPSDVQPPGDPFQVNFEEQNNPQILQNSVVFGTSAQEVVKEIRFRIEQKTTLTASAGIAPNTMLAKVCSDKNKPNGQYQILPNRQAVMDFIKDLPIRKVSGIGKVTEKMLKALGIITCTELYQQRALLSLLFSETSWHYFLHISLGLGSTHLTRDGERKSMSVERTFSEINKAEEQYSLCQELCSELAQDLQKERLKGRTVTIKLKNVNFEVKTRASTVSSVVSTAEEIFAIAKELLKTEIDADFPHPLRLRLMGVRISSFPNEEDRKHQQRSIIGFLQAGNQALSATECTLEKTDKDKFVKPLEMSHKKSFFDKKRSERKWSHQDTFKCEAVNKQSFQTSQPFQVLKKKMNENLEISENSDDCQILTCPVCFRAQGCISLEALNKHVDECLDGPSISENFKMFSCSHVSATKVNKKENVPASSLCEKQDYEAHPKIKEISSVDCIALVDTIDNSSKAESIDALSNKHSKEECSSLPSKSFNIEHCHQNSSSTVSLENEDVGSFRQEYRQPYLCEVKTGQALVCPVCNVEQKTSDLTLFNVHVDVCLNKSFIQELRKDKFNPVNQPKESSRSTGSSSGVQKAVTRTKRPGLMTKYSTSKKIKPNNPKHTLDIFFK
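Fluorescent qHTS in 1536-well format: enzyme (10 nM) and compound sat 15 min at room temperature before 50 nM substrate (final) was added. Signal taken at 0 and 10 min; no-enzyme buffer wells were negative controls.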
POLI inh: DNA polymerase iota (human) inhibition; Q9UNA4; Pol iota fluorescent replication assay, 10 min; Potency, µM (series often up to 115 µM), without a hit: top-dose activity, negative = inhibition, most hits filed as inhibitors; 390,000 tested, 1% active; AID 588590; further: potency means the concentration at half of the fitted maximal effect
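Pol iota at 10 nM preincubated 15 min with compounds at room temperature; reaction started with fluorescent substrate, 50 nM final. Fluorescence read kinetically at 0 and 10 min; buffer-only wells as negative control.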
PI5P4Ka inh: blocks human PI5P4K alpha kinase activity | P48426 | PI5P4Kalpha enzyme, ADP-Glo luminescence, 60 min; active compounds read low | 330,000 tested, 1.2% active | max response, %; active means max response of -50% or lower; inconclusive means between -30% and -50%; inactive means -30% or higher; further: value at the top dose of about 77 µM; on the % scale 0 is the no-effect control and ±100 the full control effect
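Quantitative HTS of the MLSMR library against PI5P4Kalpha with substrate. ATP added last at 5 microM final; room temperature, 60 minutes. Remaining ATP depleted, ADP converted and read as luminescence.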
Pol beta inh: inhibitors of human DNA polymerase beta; P06746; Pol beta primer extension/strand displacement, fluorescence kinetic; Potency, µM (highest dose often 114 µM), inactives show at the highest dose activity change, negative = inhibition, most hits filed as inhibitors; 340,000 tested, 1.3% active; AID 485314; further: potency means the concentration at half of the fitted maximal effect; on the % scale 0 is the no-effect control and ±100 the full control effect
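Values derive from four-parameter Hill fits of normalized kinetic data: reads at 0 and 10 min following addition of 50 nM substrate to 10 nM Pol beta preincubated 15 min with compound.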
Pol eta inh-1: blocks human DNA polymerase eta activity; Q9Y253; recombinant Pol eta, fluorescent DNA replication assay; Potency, µM (titrated, usually from 114 µM), for inactives: at the highest dose activity change, negative = inhibition, actives largely listed as inhibitors; 390,000 tested, 1.2% active; AID 588591; further: potency means the concentration at half of the fitted maximal effect; on the % scale 0 is the no-effect control and ±100 the full control effect
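Pol eta at 10 nM preincubated with compounds 15 min at room temperature; reaction started with fluorescent substrate (50 nM final) and read kinetically at 0 and 10 min.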
Pol kappa inh-2: confirmation of human DNA polymerase kappa inhibitors. shares compounds with Pol eta inh-1. purified Pol-kappa, fluorescent strand-displacement substrate. AID 720501. 920 tested, 76% active. Potency, µM, usual class: inhibitors; further: potency means the concentration at half of the fitted maximal effect
Pol eta inh-2: Pol eta (human) inhibition, cherry-pick confirmation | Pol eta primer extension, TAMRA/BHQ fluorescence, 10 min | shares compounds with Pol eta inh-1 | AID 720502 | Potency, µM, most hits filed as inhibitors | 2,600 tested, 64% active; further: potency means the concentration at half of the fitted maximal effect
* = called active by the depositor; ? = inconclusive; . = not tested or not shown; [ ] = another dose, or the depositor's remark. Unless noted, the call rests on the fitted dose curve; in most records, active means well fitted curve in the direction sought with a large enough effect; inconclusive means small, poorly fitted or top-dose-only effect, or another doubt; inactive means no such curve, though single readings can be large; an effect the other way counts as inactive or inconclusive.

SMILES | WRN helicase inh | Pol kappa inh-1 | POLI inh | PI5P4Ka inh | Pol beta inh | Pol eta inh-1 | Pol eta inh-2 | others
COc1ccc(S(=O)(=O)N(CCc2ccccc2)CC(=O)Nc2ccc(C)c(C)c2)cc1OC | . | -13.9% | -28.2% | . | 2.9% | -4.7% | .
CN=C1C=CC(=C(c2ccc(N(C)C)cc2)c2ccc(N(C)C)cc2)C=C1 | . | -6.4%[19.4 µM] | . | . | . | . | .
Cc1cc(C)cc(-n2cccc2/C=C2/C(=N)N3C(=NC2=O)SN=C3S(C)(=O)=O)c1 | -10.6%[11.6 µM] | -10.1% | ? | ? | 44.7µM* | 39.8µM* | ?
O=C(Nc1ccnn1C1CCN(C2CCC2)CC1)c1ccccc1 | 1.6% | -11.1% | 11.1% | -5.1 | 54.0% | -4.5% | .
O=C(CCC1N=C2c3ccccc3N=C(SCC(=O)NCc3ccco3)N2C1=O)NCc1ccco1 (stereo not drawn) | ? | ? | 12.6µM* | -17.3 | 31.6µM* | ? | ?
O=C(/C=C/c1ccc(Br)o1)NC(c1ccccc1)c1ccccc1 | -11.7% | -6.7% | ? | -1.1 | 3.2% | -22.3% | .
O=C(/C=C/c1ccco1)NC(=S)Nc1ccccc1O | -8.0%[11.6 µM] | ? | ? | -17.2 | 22.4µM* | -8.2% | ?
Cc1ccc(C(=O)COC(=O)c2cc(=O)[nH]c3ccccc23)cc1C | -8.1%[11.6 µM] | -14.2% | 26.3% | 0.8 | 5.6% | 50.1µM* | 67.5*
O=C(OCC(=O)N1CCCC1=O)c1nc(Cl)c(Cl)c(Cl)c1Cl | -6.1%[11.6 µM] | ? | ? | -20.4 | ? | 56.2µM* | ?
COc1ccc(-n2c(C)cc(/C=C3\C(=N)N4N=C(CC(=O)N5CCOCC5)SC4=NC3=O)c2C)c(OC)c1 | -22.9% | ? | 44.7µM* | -18.3 | ? | 39.8µM* | ?
CCOC(=O)c1ccc(/C=C2/C=C(c3ccccc3)N(c3ccc(Cl)c(C(=O)O)c3)C2=O)cc1 | 50.1µM* | -16.6% | ? | ? | 31.6µM* | 20µM* | 60.1* | Pol kappa inh-2=?
COC/C=C/C1=CC2=CC(=O)C(C)(OC(=O)c3cnc4ccccc4n3)C(=O)C2=CN1CC1CC1 (stereo not drawn) | -24.0% | ? | ? | -5.6 | . | ? | .
O=c1c(C(c2c(O)nc3n(c2=O)CCS3)c2cccc3ccccc23)c(O)nc2n1CCS2 | ? | 39.8µM* | ? | -76.4* | ? | 22.4µM* | ?
Nc1cc2c(cc1[N+](=O)[O-])OCCO2 | -14.0% | -2.3% | 22.6% | -6.5 | 2.3% | -21.0% | .
CCOc1ccc(CNS(=O)(=O)c2ccc3[nH]c(=O)ccc3c2)cc1 | . | -5.1%[60.1 µM] | -3.5% | . | 17.1% | -13.0% | .
CCCOc1cc(N)ccc1C(=O)OCCN(CC)CC | 2.3% | -21.0% | -3.4% | 2.0 | . | -15.9% | .
CCOc1cc(/C=C(\C#N)C(=O)Nc2cccc(C(=O)O)c2)ccc1OCc1ccccc1Cl | -6.2% | -0.4% | ? | 1.4 | -2.0% | 56.2µM* | ?
CN1C(=O)/C(=C/c2ccccc2OCc2ccc(C(=O)O)cc2)NC1=S | -3.8% | -13.2% | ? | -0.8 | -1.5% | -14.6% | .
CCN1C(=NCc2cccc(Cl)c2)N[C@@H](c2cccc(C(F)(F)F)c2)C(C(=O)OC)=C1C | . | -14.6% | ? | . | . | . | .
O=C(NNC(=O)C1CCC1)c1ccccc1F | 6.6% | -10.9% | 29.0% | -0.8 | . | -10.6% | .
CCN(CC)CC(C)CNC(=O)C1(O)c2ccccc2NC(=O)N1c1ccc(Cl)c(Cl)c1 (stereo not drawn) | -4.6% | -15.0% | 15.1% | -3.3 | 17.4% | -15.8% | .
CN(C)CCCN(C(=O)c1cc2cc([N+](=O)[O-])ccc2s1)c1nc2cc3c(cc2s1)OCCO3 | ? | ? | -10.1% | -69.4* | . | ? | . | Pol kappa inh-2=59.7*
CC(OC(=O)c1ccccn1)C(=O)Nc1ccc2c(c1)OCCO2 (stereo not drawn) | 4.3% | 5.8% | 11.3% | -0.9 | . | -2.3% | .
Cc1cccc(C)c1NC(=O)CN(C)C(=O)c1ccc(N2C(=O)CCC2=O)cc1 | -14.0% | 0.2% | 12.1% | 12.2 | . | -15.0% | .
O=C1S/C(=C/c2ccc(N3CCOCC3)o2)C(=O)N1Cc1ccc(F)cc1 | -6.8% | -23.2% | 1.5% | -7.4 | 12.0% | 6.3% | .
SMILES | WRN helicase inh | Pol kappa inh-1 | POLI inh | PI5P4Ka inh | Pol beta inh | Pol eta inh-1 | Pol eta inh-2 | others
O=C(Nc1ccc(C(=O)O)cc1)/C(=C\c1ccc2c(c1)OCO2)NC(=O)c1ccccc1 | -11.3% | -11.3% | -14.4% | 4.3 | -1.0% | 7.0% | .
Cc1ccc(NC(=O)CCNS(=O)(=O)c2ccc3c(c2)oc(=O)n3C)cc1 | ? | 89.1µM* | 20µM* | . | -2.7% | 50.1µM* | ?
Nc1cc2c(cc1[N+](=O)[O-])OCO2 | -20.6%[57.1 µM] | ? | ? | -60.4* | 28.2µM* | 44.7µM* | ?
O=C1/C(=C\c2cccc([N+](=O)[O-])c2O)SC(=S)N1Cc1ccccc1 | ? | -31.6% | ? | -89.7* | 35.5µM* | 79.4µM* | ?
CC1=C(C#N)C(=O)NC(=O)/C1=C\c1ccc(-c2cc(C)c(C)cc2[N+](=O)[O-])o1 | ? | ? | ? | -65.1* | ? | ? | ? | Pol kappa inh-2=?
Cc1c(O)ccc2c(CN3CCN(Cc4ccccc4)CC3)cc(=O)oc12 | 4.0% | 7.9% | 14.3% | -0.4 | -2.3% | -7.7% | .
S=C1SCN(Cc2ccccc2)CN1Cc1ccccc1 | -1.4% | -5.6% | -9.0% | 7.7 | -5.4% | -16.2% | .
COC(=O)c1c(NC(=O)CCCC(=O)O)sc2c1CCC2 | ? | -30.8% | -23.8%[58.9 µM] | . | 0.6% | ? | 30.1*
O=C1NC(=Nc2ccccc2Cl)S/C1=C\c1cccc([N+](=O)[O-])c1O | -21.5%[11.6 µM] | -30.7% | ? | -84.7* | ? | ? | ? | Pol kappa inh-2=16.8*
O=C(CSc1ccncc1)Nc1ccc(S(=O)(=O)Nc2nccs2)cc1 | -30.1% | ? | 28.2µM* | -13.3 | 2.3% | 17.8µM* | 47.8*
Oc1ccc(N=Nc2ccccc2-c2nn[nH]n2)c(O)c1 | -15.7%[11.6 µM] | 16.1% | 11.4% | -63.1* | 31.6µM* | 22.4µM* | 53.6*
Cc1ccc(CSc2nc(-c3ccc(C(C)(C)C)cc3)nc3cc(=O)[nH]n23)cc1 | . | ? | ? | . | ? | 50.1µM* | 84.9*
O=C(O)C1(C(=O)O)CCCC1 | 4.5% | -5.6% | -13.2% | 1.2 | . | -4.9% | .

Bioassay records deposited in PubChem BioAssay by National Center for Advancing Translational Sciences (NCATS).
